# In publication PMC5540273 (PLoS ONE, 2017):
# Tested on: T1, TIE2
# T1 construct: gene TEK
# Settings: concentration: 1 μM,replicates: in singlicate; n = 1
# 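Note: KINOMEscan kinase panel screen.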
row,Structure (SMILES),%Inh
1,OCCn1cc(-c2cnc3nnn(Cc4ccc5ncccc5c4)c3n2)cn1,0%
2,CC(=O)Nc1nc2cnc(Nc3cc(NC(=O)c4cccc(CC(C)(C)C#N)c4)ccc3C)nc2s1,2%
3,CCNCC(Cc1ccccc1)NC(=O)c1cc(Br)c(-c2ccnc3[nH]ccc23)s1.Cl.Cl (stereo not shown) [GSK1383280],0%
4,N#Cc1cccc(C(=O)NC2CCN(c3ccnc(Nc4ccc(F)cc4)n3)C2)c1 (stereo not shown) [GSK1379708],0%
5,CN1CCN(CCCNc2nccc(-c3c(-c4ccc(F)cc4)nn4cc(C(N)=O)ccc34)n2)CC1 [GW622475],0%
6,O=C(Nc1n[nH]c2cc(-c3ccco3)ccc12)C1CC1 [SB-737447],3%
7,CCOC(=O)N1CCC(n2cnc(-c3ccc(F)cc3)c2-c2ccnc(N)n2)CC1 [SB-219952],10%
8,COc1cc2ncn(-c3cc(OCC4CCCCC4)c(C(N)=O)s3)c2cc1OC [GSK204559],0%
9,CSc1nccc(-c2c(-c3ccc(F)cc3)ncn2CCCN2CCOCC2)n1.Cl [SB-217146],0%
10,CCn1c(-c2nonc2N)nc2cncc(Br)c21 [SB-738004],0%
11,Cn1ccc2ncnc(Oc3ccc(NC(=O)Nc4cccc(C(F)(F)F)c4)c(F)c3)c21,92.8%
12,Cc1cccc(-c2nc(Nc3ccncc3)c3sccc3n2)n1 [GW869641],38%
13,Cn1cc(-c2cccc3c(N)c(C(N)=O)nnc23)cn1,1%
14,CCN1CCN(CCCC(=O)Nc2n[nH]c3nc(-c4ccc(O)cc4)c(Br)cc23)CC1 [SB-731579],0%
15,Cn1ccc2ncnc(Oc3ccc(NC(=O)Nc4cc(C(C)(C)C)on4)c(Cl)c3)c21,97.1%
16,Cc1n[nH]c2cc(Nc3ccnc(Nc4cccc(CN5CCOCC5)c4)n3)ccc12 [GW682569],2%
17,CS(=O)(=O)c1cccc(CNc2nc(Nc3ccc4c(c3)[C@@H]3C[C@@H]4CNC3=O)ncc2C(F)(F)F)c1,68%
18,Cc1ccc(C(=O)Nc2ccc(Oc3ccc4nc(NC(=O)C5CC5)cn4c3)c(F)c2)c(=O)n1-c1ccccc1,99.4%
19,COC(=O)Nc1nc2cc(Oc3ccc(NC(=O)Nc4cc(C(F)(F)F)ccc4Cl)cc3)ccc2[nH]1.Cl [GW697465],99.2%

row,Structure (SMILES),%Inh
1,CC(C)c1nc(-c2cccc(NS(=O)(=O)c3ccccc3)c2)c(-c2ccnc(Nc3ccc4c(c3)CN(C)CC4)n2)s1 [GSK1649598],99%
2,Cn1ccc2ncnc(Oc3ccc(NC(=O)Nc4cccc(C(F)(F)F)c4)c(Cl)c3)c21,94.8%
3,CC(=O)Nc1ccc(-c2cc3ncnc(SCC(=O)O)c3s2)cc1,6%
4,C[C@@H](Oc1cc(-n2cnc3cc(-c4cnn(C)c4)ccc32)sc1C(N)=O)c1ccccc1Cl [GSK580432],82%
5,CC(C(=O)NC1CCN(c2ccnc(Nc3ccc(F)cc3)n2)C1)c1ccc(Cl)cc1 (stereo not shown) [GSK1379713],0%
6,c1ccc(Oc2ccc(Nc3ccnc4ccc(-c5ccccn5)cc34)cc2)cc1 [GW407034],2%
7,COc1cc2c(Nc3ccc(NC(=O)c4ccccc4)cc3)ncnc2cc1OCCCN1CCOCC1 [GSK301329],0%
8,Nc1nccc(-c2ccc3c(N)n[nH]c3c2)n1 [GSK1034945],0%
9,CNC(=O)c1ccccc1Nc1nc(Nc2cccc(CS(C)(=O)=O)c2)ncc1C.O=CO [GSK1520489],95%
10,C[C@@H]1CNc2c(sc3ccc4nc(-c5ccncc5)ccc4c23)C(=O)N1,0%
11,CCn1c(-c2nonc2N)nc2cncc(CNC3CCNCC3)c21.Cl [SB-747651],0%
12,O=C(Nc1cccc(Oc2ccc3nccn3n2)c1)Nc1cccc(C(F)(F)F)c1,5%
13,Cc1ccc(Nc2ccnc(Nc3ccc4c(c3)CS(=O)(=O)C4)n2)cc1O.Cl [GW579362],56%
14,O=C(Nc1cccc(C(F)(F)F)c1)c1cccc(Oc2ccc3nccn3n2)c1,0%
15,NC(=O)c1ccc(-c2cc3ncnc(SCC(=O)O)c3s2)cc1,13%
16,COC(=O)c1cccc(NC(=O)NC2CCN(c3ccnc(Nc4cc(OC)c(OC)c(OC)c4)n3)C2)c1 (stereo not shown) [GSK1379767],4%
17,Cc1cccc2c(-c3ccncc3)c(-c3ccc(F)cc3)nn12.Cl [GW461487],0%
18,CN(c1cccc(CNc2nc(Nc3ccc4c(c3)CC(=O)N4)ncc2C(F)(F)F)c1)S(C)(=O)=O,42%
